Assay [1] in a line: qHTS for identification of novel therapeutic agents for treatment of microphthalmiaassociated transcription factor (MiT) renal cell carcinoma (RCC) (AID 1963991; calls by dose curve). As to conditions: CellTiter-Glo, 48 h; for z-score: stronger effect = lower value. The gist of the method:
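Three TFE3-fusion RCC cell lines (UOK109, UOK124, UOK145), 500 cells/well, were exposed to the 1912-compound MIPE 4.0 library for 48 hours at 37 C. Viability was read by CellTiter-Glo luminescence, normalised to DMSO (100%) and empty wells (0%), with 11-concentration curve fits.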
In general terms: Quantitative high-throughput screening tests each substance at several concentrations.

Assay [2] can be described thus: qHTS drug screen for cell cycle checkpoint inhibitors in PARPi-resistant BRCA-mutant ovarian cancer cell lines. (AID 1963452; calls by dose curve). As to conditions: PEO1/OlaR viability, CellTiter-Glo luminescence, 96 h; for Z-AUC: stronger effect = lower value. The gist of the method:
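PEO1, PEO4 and PEO1/OlaR ovarian cancer cells, 600 per well, exposed 96 h at 37C to a dilution series. Viability read by CellTiter-Glo luminescence, normalized to DMSO and empty wells; activity summarized as Z-AUC.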

Assay [3] in a line: qHTS profiling for inhibitors of Plasmodium falciparum proliferation (AID 504749). Further: nearly all actives have a fitted effect of over 60% in size.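 On activity, negative = inhibition: 0% = DMSO vehicle and full inhibition = artemisinin control.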 The following applies: P. falciparum in erythrocytes, SYBR Green DNA, 72 h. The essentials: (§1)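 Three-day growth assay of blood-stage parasites in erythrocytes (0.3% parasitemia, 2.5% hematocrit) at 37 C, 5% CO2, quantified by SYBR Green DNA staining after overnight detergent lysis.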
Assay [4] concerns 7G8. Described as above. As to conditions: P. falciparum in erythrocytes, SYBR Green DNA, 72 h; series mostly up to 28.7 µM. The gist of the method:
as §1

Assay [5] relates to AA1029. Described as above. The following applies: P. falciparum in erythrocytes, SYBR Green DNA, 72 h; series mostly up to 28.7 µM. The essentials:
as §1

In assay [6] the test system is AS120. Described as above. The following applies: P. falciparum in erythrocytes, SYBR Green DNA, 72 h; series mostly up to 28.7 µM. The gist of the method: as §1
The test system of assay [7] is ATS189. The description is as above. The following applies: P. falciparum in erythrocytes, SYBR Green DNA, 72 h; series mostly up to 28.7 µM. The gist of the method: as §1
The test system of assay [8] is ATS95. The assay is described as above. The following applies: P. falciparum in erythrocytes, SYBR Green DNA, 72 h; series mostly up to 28.7 µM. The essentials: as §1
The subject of assay [9] is C2A. Described as above. As to conditions: P. falciparum in erythrocytes, SYBR Green DNA, 72 h; series mostly up to 28.7 µM. The essentials:
as §1

Assay [10] concerns CP185. Described as above. The following applies: P. falciparum in erythrocytes, SYBR Green DNA, 72 h; series mostly up to 28.7 µM. The gist of the method:
as §1

Assay [11] deals with CP191. The description is as above. The following applies: P. falciparum in erythrocytes, SYBR Green DNA, 72 h; series mostly up to 28.7 µM. The gist of the method:
as §1

For assay [12], the system named is CP192. Described as above. The following applies: P. falciparum in erythrocytes, SYBR Green DNA, 72 h; series mostly up to 28.7 µM. The essentials: as §1
Assay [13] deals with CP194. Described as above. The following applies: P. falciparum in erythrocytes, SYBR Green DNA, 72 h; series mostly up to 28.7 µM. The gist of the method: as §1
Assay [14] concerns CP201. Described as above. The following applies: P. falciparum in erythrocytes, SYBR Green DNA, 72 h; series mostly up to 28.7 µM. The gist of the method: as §1
Assay [15] has as its system CP211. Described as above. The following applies: P. falciparum in erythrocytes, SYBR Green DNA, 72 h; series mostly up to 28.7 µM. The gist of the method: as §1
Assay [16] deals with CP217. The description is as above. As to conditions: P. falciparum in erythrocytes, SYBR Green DNA, 72 h; series mostly up to 28.7 µM. The gist of the method:
as §1

For assay [17], the system named is 3D7. The assay is described as above. As to conditions: P. falciparum in erythrocytes, SYBR Green DNA, 72 h; series mostly up to 28.7 µM. The gist of the method: as §1
The test system of assay [18] is CP215. The assay is described as above. The following applies: P. falciparum in erythrocytes, SYBR Green DNA, 72 h; series mostly up to 28.7 µM. The gist of the method:
as §1

Where [19] appears, read: TFE3-RCC UOK109 viability, measured here: UOK109 Z-AUC.
Where [20] appears, read: TFE3-RCC viability, measured here: UOK124 Z-AUC.
The mark [21] stands for this setting: TFE3-RCC viability, measured here: UOK145 Z-AUC.
[22] abbreviates: measured here: PEO1 parental Z-AUC.
The mark [23] stands for this setting: at 28.7 µM (top of the series), parasite line A.
Where [24] appears, read: at 28.7 µM (top of the series), parasite line B.

Results filed as inconclusive are left out. Active and inactive are the calls of the source. Unless noted, the call rests on the fitted dose curve; in most records, active means well fitted inhibition curve with a large enough effect; inconclusive means small, poorly fitted or top-dose-only effect; inactive means flat fitted curve, though single readings scatter.
Potency means the concentration at half of the fitted maximal effect.

Turning to `CO[C@H]1C[C@@H]2CC[C@@H](C)[C@@](O)(O2)C(=O)C(=O)N2CCCC[C@@H]2C(=O)O[C@H]([C@H](C)C[C@@H]2CC[C@H](OP(C)(C)=O)[C@H](OC)C2)CC(=O)[C@H](C)C=C(C)[C@@H](O)[C@@H](OC)C(=O)[C@H](C)C[C@H](C)C=CC=CC=C1C`, the values for the z-score in assay [1] (setting [19]), in assay [1] (setting [20]) and in assay [1] (setting [21]) were 0.0461, 0.621 and -0.765, respectively.

On to `Nc1ncnc2c1ncn2[C@@H]1O[C@H](CO)C[C@@H]1O`, for which the results for the z-score in assay [1] (setting [19]), in assay [1] (setting [20]) and in assay [1] (setting [21]) were 0.12, 0.223 and 0.00458, respectively.

For the compound `O=C(Nc1c(Cl)cncc1Cl)c1ccc(OC(F)F)c(OCC2CC2)c1`, the Z-AUC was 0.0747 (inactive) in assay [2], 0.551 in [2] (setting [22]) and 0.508 in assay [2] (measured here: PEO4 Z-AUC). Also, the z-score in assay [1] (setting [19]) was -0.715; in [1] (setting [20]), 0.259; in [1] (setting [21]) it was 0.585.

Consider `COc1ncc(-c2ccc3nccc(-c4ccnnc4)c3c2)cc1NS(=O)(=O)c1ccc(F)cc1F`, for which the Potency in assay [2] was 0.174 µM (active); in [1] (TFE3-RCC UOK109 viability, active = Z-AUC below -0.8 in all three lines), 33.2 µM (active). Besides, the Z-AUC in [2] (setting [22]) was -2.06; in [2] (measured here: PEO4 Z-AUC), -1.99. The z-score is -3.1 in assay [1] (setting [19]), -1.24 in [1] (setting [20]) and -3.12 in [1] (setting [21]).

Consider `CCC(CC)[C@H](NC(C)=O)[C@@H]1[C@H](O)[C@@H](C(=O)O)C[C@@H]1N=C(N)N`, for which the z-score in assay [1] (setting [19]) was 0.127; in assay [1] (setting [20]) it was -0.172; in assay [1] (setting [21]) it was -0.0122.

As to `OC[C@H]1O[C@@H](Oc2cc(O)cc(C=Cc3ccc(O)cc3)c2)[C@H](O)[C@@H](O)[C@H]1O`, the z-score is 0.664 in assay [1] (setting [19]), 0.547 in assay [1] (setting [20]) and 1.48 in [1] (setting [21]).

Take `CO[C@H]1C[C@@H]2CC[C@@H](C)[C@@](O)(O2)C(=O)C(=O)N2CCCC[C@@H]2C(=O)O[C@H]([C@@H](C)C[C@@H]2CC[C@H](O)[C@H](OC)C2)CC(=O)[C@H](C)C=C(C)[C@@H](O)[C@@H](OC)C(=O)[C@H](C)C[C@H](C)C=CC=CC=C1C`: the Z-AUC is -0.986 (inactive) in assay [2], -0.581 in assay [2] (setting [22]) and -0.84 in assay [2] (measured here: PEO4 Z-AUC). Further, the values for the z-score in assay [1] (setting [19]), in assay [1] (setting [20]) and in assay [1] (setting [21]) were -0.128, 1.08 and -0.61, respectively.

For the compound `COc1ccc(Cc2nccc3cc(OC)c(OC)cc23)cc1OC`, the Z-AUC in assay [2] is -1.7 (inactive); in assay [2] (setting [22]) it was -1.2; in assay [2] (measured here: PEO4 Z-AUC) it was 0.243. The activity, negative = inhibition in assay [3] (at 12.8 µM (top of the series), parasite line A) was 0.631% (inactive); in [3] (at 12.8 µM (top of the series), parasite line B), 6.88% (inactive). The Potency entry in [4], in assay [6], in assay [7], in assay [11], in assay [12] and in assay [13] was “inactive” throughout. The Potency entry in [15] and in [16] was “inactive” in each case. In addition, the result in [5], in [8], in assay [9], in assay [10] and in assay [14] was inactive.

`O=C(O)c1cc(-c2ccccc2)nc2ccccc12`: the results for the activity, negative = inhibition in assay [3] (setting [23]) and in assay [3] (setting [24]) were -2.25% (inactive) and 7.48% (inactive), respectively. For the same compound, the result in assay [17], in [5], in assay [8], in [9], in assay [10] and in assay [14] was inactive. Besides, the Potency entry in assay [4], in assay [6], in assay [7], in assay [11], in assay [12] and in [13] was “inactive” each time. For the same compound, the Potency entry in assay [15], in [18] and in assay [16] was “inactive” in each case.

Consider `COCCCCC(=NOCCN)c1ccc(C(F)(F)F)cc1`, for which, in [12], the Potency entry is “inactive”.

Turning to `O=C1NC(=O)C(c2ccccc2)(c2ccccc2)N1`, the activity, negative = inhibition in assay [3] (setting [23]) is 3.02% (inactive); in [3] (setting [24]), -26.3% (inactive). Besides, the result in assay [17], in [5], in assay [8], in assay [9], in assay [10] and in assay [14] was inactive. Besides, the Potency result in [4], in [6], in assay [7], in assay [11], in assay [12] and in [13] was “inactive” in each case. Besides, the Potency result in [15], in assay [18] and in assay [16] was “inactive” throughout.

On to `O=C1NCC2(CCN(CCc3ccccc3)CC2)O1`, for which the values for the activity, negative = inhibition in [3] (setting [23]) and in assay [3] (setting [24]) were 12% (inactive) and 1.55% (inactive), respectively. The result in assay [17], in assay [5], in [8], in assay [9], in assay [10] and in assay [14] was inactive. The Potency entry in assay [4], in [6], in assay [7], in [11], in [12] and in [13] was “inactive” each time. In addition, the Potency result in [15], in [18] and in assay [16] was “inactive” throughout.

As to `O=C(OCC#CCSc1nnc(-c2cccc3ccccc23)o1)c1cc2ccccc2s1`, the values for the z-score in [1] (setting [19]), in assay [1] (setting [20]) and in assay [1] (setting [21]) were 0.144, 0.66 and 0.162, respectively.

On to `CCN1CCC[C@H]1CNC(=O)c1cc(S(N)(=O)=O)ccc1OC`, for which the results for the activity, negative = inhibition in [3] (setting [23]) and in [3] (setting [24]) were 7.08% (inactive) and 23% (inactive), respectively. Further, the result in [17], in assay [5], in [8], in assay [9], in [10] and in assay [14] was inactive. Besides, the Potency result in assay [4], in [6], in assay [7], in assay [11], in assay [12] and in assay [13] was “inactive” in each case. Further, the Potency entry in [15], in assay [18] and in assay [16] was “inactive” each time.

On to `CCCCC1C(=O)N(c2ccccc2)N(c2ccccc2)C1=O`, for which the Potency entry in assay [4] was “inactive”.

For `CN(C)CCC(c1ccccc1)c1ccccn1` (stereo unspecified), the values for the activity, negative = inhibition in assay [3] (setting [23]) and in [3] (setting [24]) were 8.91% (inactive) and 5.22% (inactive), respectively. Also, the result in [17], in [9] and in [14] was inactive. In assay [4], the Potency is 5.62 µM (active). The Potency entry in assay [6], in [7], in assay [11], in assay [15] and in assay [16] was “inactive” in each case.

With `NC1CCC(Nc2nc(Nc3ccc(C(=O)N4CCCCC4)cc3)c3ncn(-c4cccc(F)c4)c3n2)CC1` (stereo unspecified), the z-score in assay [1] (setting [19]) stood at 0.32; in [1] (setting [20]) it was 0.539; in [1] (setting [21]) it was 0.657.

Turning to `CCOC(=O)O[C@]1(C(=O)OCCl)CC[C@@H]2[C@H]3CCC4=CC(=O)C=C[C@]4(C)[C@@H]3[C@@H](O)C[C@@]21C`, the activity, negative = inhibition is -7.57% (inactive) in [3] (setting [23]) and 4.48% (inactive) in [3] (setting [24]). In addition, the outcome in assay [17], in assay [5], in [8], in assay [9], in [10] and in assay [14] was inactive. The Potency entry in assay [6], in assay [7], in assay [11], in [12], in assay [13] and in assay [15] was “inactive” in each case. In addition, the Potency entry in [16] was “inactive”.
